Test [1] in a line: small molecules captured by biotinylated probe aFSTL3 – biochemical, small-molecule microarray, fluorescence 635/667, stem cell growth factor project, primary screen (AID 1064).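 Also: measures binding of the biotinylated anti-FSTL3 antibody to printed compounds.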 Particulars: higher = more signal.
Test [2] can be described thus: binders from COS7 lysate, DM2A8 probe, primary screen, torsin A project, cell lysate, small-molecule microarray, fluorescence 635/667 (AID 1065). The conditions noted are these: higher = more signal, COS7 lysate expressing mutant human TOR1A.
Test [3] can be described thus: small molecules captured by biotinylated probe aFGF2 – biochemical, small-molecule microarray, fluorescence 635/667, stem cell growth factor project, primary screen (AID 1067).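 Also: measures binding of biotinylated aFGF2 protein to printed compounds on slides; z-score merges feature fluorescence and signal-to-noise across triplicate slides.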 The conditions noted are these: higher = more signal.
The nature of test [4]: small molecules captured by biotinylated probe aFGF10 – biochemical, small-molecule microarray, fluorescence 635/667, stem cell growth factor project, primary screen (AID 1071).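 Also: score merges 667 nm spot intensity and signal to noise from triplicate slides.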 Particulars: higher = more signal.
Test [5] concerns the target Neurogenic locus notch homolog protein 2 (Homo sapiens) (UniProt Q04721). The experiment in a line: small molecules binding Notch2 protein – biochemical, small-molecule microarray, 635 nm fluorescence, stem cell growth factors, primary screen (AID 1073). The conditions noted are these: higher = more signal.
The target in test [6] is Pro-neuregulin-1, membrane-bound isoform (Homo sapiens) (UniProt Q02297). Kind of test: small molecules binding neuregulin-1 protein – biochemical, small-molecule microarray, fluorescence 635/667, psychiatric disease protein project, primary screen (AID 1075).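 Also: score combines 667 nm spot fluorescence with signal to noise.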 Particulars: NRG1 binding, 635 nm fluorescence, higher = more signal.
Test [7] deals with Neuregulin-1 EGF-like domain. The experiment in a line: small molecules binding NRG1 EGF domain – biochemical, small-molecule microarray, 635 nm fluorescence, primary screen (AID 1081).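 Also: binding of the protein to compounds printed on small-molecule microarray slides.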 The conditions noted are these: higher = more signal.
A short description of test [8]: FRG1 expression reporter modulators in myotubes – cell-based, C2C12 myotubes, firefly/Renilla luciferase, luminescence, FRG1 inhibition for FSHD, primary screen (AID 1084). Particulars: FRG1 promoter luciferase, higher = more signal, called active from +8 up or from −8 down.
The nature of test [9]: small molecules captured by biotinylated probe aFST – biochemical, small-molecule microarray, fluorescence 635/667, stem cell growth factor project, primary screen (AID 1086).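 Also: score merges 667 nm fluorescence with signal-to-noise of each printed compound spot.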 The conditions noted are these: higher = more signal.
The nature of test [10]: binders of probe aHhip on microarray, primary screen, stem cell growth factor project, biochemical, small-molecule microarray, fluorescence 635/667 (AID 1087).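 Also: score merges spot fluorescence at 667nm with spot signal to noise ratio.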 Particulars: higher = more signal.
Test [11] concerns PRMT1 (protein arginine N-methyltransferase 1). Kind of test: small molecules binding arginine methyltransferase PRMT1 – biochemical, small-molecule microarray, 635 nm fluorescence, primary screen (AID 1088).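 Also: binding of Prmt1 protein to compounds spotted on small-molecule microarray slides.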 The conditions noted are these: higher = more signal.
Test [12] in a line: growth effects on S. cerevisiae YJM789 – YJM789 clinical isolate, OD600, 24 h, basal, primary screen (AID 1089).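 Also: growth of clinical yeast isolate S. cerevisiae YJM 789 seeded 1000 cells per well; test concentration not given here.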 The conditions noted are these: higher = more signal, called active from +8 up or from −8 down.
Test [13] can be described thus: S. pombe growth modifiers, basal conditions – strain 972, OD600, 24 h, no modulator, primary screen (AID 1090).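 Also: basal condition with compound alone and no growth modifier present; test concentration not given here.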 Particulars: S. pombe 972 growth, higher = more signal, called active from +8 up or from −8 down.
Test [14] in a line: budding yeast growth modifiers under rapamycin – strain BY4716, OD600, 96 h, primary screen (AID 1091). Also: test concentration not given here. The conditions noted are these: S. cerevisiae BY4716 + rapamycin, higher = more signal, called active from +8 up or from −8 down.
Test [15] concerns the target Torsin-1A-interacting protein 2 (Homo sapiens) (UniProt Q8NFQ8). Kind of test: small molecules binding lysate-expressed LULL1 – cell lysate, human LULL1 lysate, 635/667 nm fluorescence, primary screen (AID 1092).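 Also: probe is lysate of COS7 cells overexpressing human LULL1; score merges per-feature 667 nm fluorescence with signal-to-noise.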 Particulars: small-molecule microarray, hLULL1 lysate binding, 635 nm fluorescence; higher = more signal.
The nature of test [16]: optical density change of DRC41 E. coli – strain DRC41, OD650, 24 h, E. coli filamentation project, primary screen (AID 1093).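 Also: MC1000 strain lacking acrAB efflux and sulA so SOS filamentation is blocked; test concentration not given here.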 Particulars: E. coli DRC41 growth, higher = more signal, called active from +8 up or from −8 down.
Test [17] in a line: probe aLefty2 binding to arrayed compounds – biochemical, biotinylated probe, 635/667 nm fluorescence, primary screen (AID 1094).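 Also: score merges spot fluorescence near 667 nm with spot signal-to-noise ratio.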 The conditions noted are these: small-molecule microarray, higher = more signal.
Test [18] concerns Noggin (protein binding on small-molecule microarray). The experiment in a line: small molecules binding Noggin protein – biochemical, 635/667 nm fluorescence, primary screen (AID 1095).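 Also: score merges 667 nm feature fluorescence with signal to noise over triplicate slides.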 Particulars: 635 nm fluorescence, higher = more signal.
In test [19] the target is Neurogenic locus notch homolog protein 3 (Homo sapiens) (UniProt Q9UM47). The experiment in a line: small molecules binding NOTCH3 protein – biochemical, 635/667 nm fluorescence, primary screen (AID 1096). Particulars: small-molecule microarray, 635 nm fluorescence, higher = more signal.
Chain of Neurogenic locus notch homolog protein 3 (Homo sapiens) (Q9UM47 whole entry, looked up): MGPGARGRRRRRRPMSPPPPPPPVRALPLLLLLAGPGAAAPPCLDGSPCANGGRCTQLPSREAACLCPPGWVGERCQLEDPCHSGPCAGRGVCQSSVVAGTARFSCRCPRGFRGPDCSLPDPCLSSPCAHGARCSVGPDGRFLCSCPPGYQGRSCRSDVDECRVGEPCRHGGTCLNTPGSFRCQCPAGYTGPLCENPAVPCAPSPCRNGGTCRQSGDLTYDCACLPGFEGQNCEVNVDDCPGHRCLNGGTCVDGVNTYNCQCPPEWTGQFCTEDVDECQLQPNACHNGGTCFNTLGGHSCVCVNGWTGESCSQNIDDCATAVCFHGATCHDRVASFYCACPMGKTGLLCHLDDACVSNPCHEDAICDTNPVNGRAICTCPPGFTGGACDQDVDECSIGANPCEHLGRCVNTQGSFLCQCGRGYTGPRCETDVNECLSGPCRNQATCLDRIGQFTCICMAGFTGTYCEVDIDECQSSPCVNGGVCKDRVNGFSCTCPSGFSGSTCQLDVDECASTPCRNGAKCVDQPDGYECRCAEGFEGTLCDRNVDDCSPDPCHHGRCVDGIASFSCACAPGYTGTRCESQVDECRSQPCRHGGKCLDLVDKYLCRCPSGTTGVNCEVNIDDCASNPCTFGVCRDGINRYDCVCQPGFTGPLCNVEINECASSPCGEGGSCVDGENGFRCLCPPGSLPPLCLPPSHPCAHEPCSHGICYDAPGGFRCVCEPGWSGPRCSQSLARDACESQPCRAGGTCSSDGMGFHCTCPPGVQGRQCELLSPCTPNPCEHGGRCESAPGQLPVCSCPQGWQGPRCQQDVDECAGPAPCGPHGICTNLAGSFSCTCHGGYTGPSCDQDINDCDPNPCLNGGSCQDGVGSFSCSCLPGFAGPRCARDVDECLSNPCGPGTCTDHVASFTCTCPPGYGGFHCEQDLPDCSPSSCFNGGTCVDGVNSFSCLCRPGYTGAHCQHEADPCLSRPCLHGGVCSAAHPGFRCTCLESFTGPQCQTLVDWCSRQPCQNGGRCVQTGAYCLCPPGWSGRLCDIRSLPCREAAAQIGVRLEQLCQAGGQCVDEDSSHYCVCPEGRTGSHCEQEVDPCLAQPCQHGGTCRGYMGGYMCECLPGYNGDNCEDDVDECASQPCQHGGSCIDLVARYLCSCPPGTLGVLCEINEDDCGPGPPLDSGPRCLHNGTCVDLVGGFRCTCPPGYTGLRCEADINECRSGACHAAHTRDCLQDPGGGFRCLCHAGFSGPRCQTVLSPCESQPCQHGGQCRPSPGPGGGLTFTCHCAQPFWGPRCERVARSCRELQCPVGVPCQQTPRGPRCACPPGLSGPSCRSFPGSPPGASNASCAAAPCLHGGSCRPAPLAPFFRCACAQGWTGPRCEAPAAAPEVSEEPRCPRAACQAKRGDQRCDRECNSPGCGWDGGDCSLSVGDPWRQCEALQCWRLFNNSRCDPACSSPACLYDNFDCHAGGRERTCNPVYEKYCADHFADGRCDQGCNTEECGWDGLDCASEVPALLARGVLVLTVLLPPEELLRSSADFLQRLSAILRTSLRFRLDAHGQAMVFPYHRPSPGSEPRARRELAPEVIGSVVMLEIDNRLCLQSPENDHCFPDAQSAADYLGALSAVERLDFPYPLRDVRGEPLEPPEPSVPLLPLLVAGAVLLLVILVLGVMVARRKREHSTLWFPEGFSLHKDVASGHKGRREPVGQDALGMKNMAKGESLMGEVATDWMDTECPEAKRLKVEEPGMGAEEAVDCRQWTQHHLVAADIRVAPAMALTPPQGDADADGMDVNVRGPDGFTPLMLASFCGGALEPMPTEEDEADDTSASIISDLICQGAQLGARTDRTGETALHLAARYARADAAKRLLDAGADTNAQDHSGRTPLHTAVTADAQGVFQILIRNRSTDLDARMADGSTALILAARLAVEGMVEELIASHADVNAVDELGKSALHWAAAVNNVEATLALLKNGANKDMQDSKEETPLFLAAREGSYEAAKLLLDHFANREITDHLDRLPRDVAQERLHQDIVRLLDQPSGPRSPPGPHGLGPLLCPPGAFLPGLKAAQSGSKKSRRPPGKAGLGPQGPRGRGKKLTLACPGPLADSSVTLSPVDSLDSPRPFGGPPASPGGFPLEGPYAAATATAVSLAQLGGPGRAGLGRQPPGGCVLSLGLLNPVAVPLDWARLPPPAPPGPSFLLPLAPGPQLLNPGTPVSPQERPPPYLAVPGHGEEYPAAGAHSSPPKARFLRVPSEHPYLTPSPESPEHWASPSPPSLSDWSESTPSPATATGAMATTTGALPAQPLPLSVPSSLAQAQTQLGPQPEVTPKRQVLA
A short description of test [20]: probe aEGFR binding to arrayed compounds – biochemical, biotinylated probe, 635/667 nm fluorescence, primary screen (AID 1097).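 Also: probe is a biotinylated anti-EGFR antibody binding compounds printed on slides; score combines fluorescence near 667 nm and signal to noise of each spot.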 The conditions noted are these: small-molecule microarray, higher = more signal.

The values that follow come from PubChem BioAssay.

Activity calls are given as the source filed them.

Chain of Neurogenic locus notch homolog protein 2 (Homo sapiens) (Q04721 whole entry, looked up, canonical isoform): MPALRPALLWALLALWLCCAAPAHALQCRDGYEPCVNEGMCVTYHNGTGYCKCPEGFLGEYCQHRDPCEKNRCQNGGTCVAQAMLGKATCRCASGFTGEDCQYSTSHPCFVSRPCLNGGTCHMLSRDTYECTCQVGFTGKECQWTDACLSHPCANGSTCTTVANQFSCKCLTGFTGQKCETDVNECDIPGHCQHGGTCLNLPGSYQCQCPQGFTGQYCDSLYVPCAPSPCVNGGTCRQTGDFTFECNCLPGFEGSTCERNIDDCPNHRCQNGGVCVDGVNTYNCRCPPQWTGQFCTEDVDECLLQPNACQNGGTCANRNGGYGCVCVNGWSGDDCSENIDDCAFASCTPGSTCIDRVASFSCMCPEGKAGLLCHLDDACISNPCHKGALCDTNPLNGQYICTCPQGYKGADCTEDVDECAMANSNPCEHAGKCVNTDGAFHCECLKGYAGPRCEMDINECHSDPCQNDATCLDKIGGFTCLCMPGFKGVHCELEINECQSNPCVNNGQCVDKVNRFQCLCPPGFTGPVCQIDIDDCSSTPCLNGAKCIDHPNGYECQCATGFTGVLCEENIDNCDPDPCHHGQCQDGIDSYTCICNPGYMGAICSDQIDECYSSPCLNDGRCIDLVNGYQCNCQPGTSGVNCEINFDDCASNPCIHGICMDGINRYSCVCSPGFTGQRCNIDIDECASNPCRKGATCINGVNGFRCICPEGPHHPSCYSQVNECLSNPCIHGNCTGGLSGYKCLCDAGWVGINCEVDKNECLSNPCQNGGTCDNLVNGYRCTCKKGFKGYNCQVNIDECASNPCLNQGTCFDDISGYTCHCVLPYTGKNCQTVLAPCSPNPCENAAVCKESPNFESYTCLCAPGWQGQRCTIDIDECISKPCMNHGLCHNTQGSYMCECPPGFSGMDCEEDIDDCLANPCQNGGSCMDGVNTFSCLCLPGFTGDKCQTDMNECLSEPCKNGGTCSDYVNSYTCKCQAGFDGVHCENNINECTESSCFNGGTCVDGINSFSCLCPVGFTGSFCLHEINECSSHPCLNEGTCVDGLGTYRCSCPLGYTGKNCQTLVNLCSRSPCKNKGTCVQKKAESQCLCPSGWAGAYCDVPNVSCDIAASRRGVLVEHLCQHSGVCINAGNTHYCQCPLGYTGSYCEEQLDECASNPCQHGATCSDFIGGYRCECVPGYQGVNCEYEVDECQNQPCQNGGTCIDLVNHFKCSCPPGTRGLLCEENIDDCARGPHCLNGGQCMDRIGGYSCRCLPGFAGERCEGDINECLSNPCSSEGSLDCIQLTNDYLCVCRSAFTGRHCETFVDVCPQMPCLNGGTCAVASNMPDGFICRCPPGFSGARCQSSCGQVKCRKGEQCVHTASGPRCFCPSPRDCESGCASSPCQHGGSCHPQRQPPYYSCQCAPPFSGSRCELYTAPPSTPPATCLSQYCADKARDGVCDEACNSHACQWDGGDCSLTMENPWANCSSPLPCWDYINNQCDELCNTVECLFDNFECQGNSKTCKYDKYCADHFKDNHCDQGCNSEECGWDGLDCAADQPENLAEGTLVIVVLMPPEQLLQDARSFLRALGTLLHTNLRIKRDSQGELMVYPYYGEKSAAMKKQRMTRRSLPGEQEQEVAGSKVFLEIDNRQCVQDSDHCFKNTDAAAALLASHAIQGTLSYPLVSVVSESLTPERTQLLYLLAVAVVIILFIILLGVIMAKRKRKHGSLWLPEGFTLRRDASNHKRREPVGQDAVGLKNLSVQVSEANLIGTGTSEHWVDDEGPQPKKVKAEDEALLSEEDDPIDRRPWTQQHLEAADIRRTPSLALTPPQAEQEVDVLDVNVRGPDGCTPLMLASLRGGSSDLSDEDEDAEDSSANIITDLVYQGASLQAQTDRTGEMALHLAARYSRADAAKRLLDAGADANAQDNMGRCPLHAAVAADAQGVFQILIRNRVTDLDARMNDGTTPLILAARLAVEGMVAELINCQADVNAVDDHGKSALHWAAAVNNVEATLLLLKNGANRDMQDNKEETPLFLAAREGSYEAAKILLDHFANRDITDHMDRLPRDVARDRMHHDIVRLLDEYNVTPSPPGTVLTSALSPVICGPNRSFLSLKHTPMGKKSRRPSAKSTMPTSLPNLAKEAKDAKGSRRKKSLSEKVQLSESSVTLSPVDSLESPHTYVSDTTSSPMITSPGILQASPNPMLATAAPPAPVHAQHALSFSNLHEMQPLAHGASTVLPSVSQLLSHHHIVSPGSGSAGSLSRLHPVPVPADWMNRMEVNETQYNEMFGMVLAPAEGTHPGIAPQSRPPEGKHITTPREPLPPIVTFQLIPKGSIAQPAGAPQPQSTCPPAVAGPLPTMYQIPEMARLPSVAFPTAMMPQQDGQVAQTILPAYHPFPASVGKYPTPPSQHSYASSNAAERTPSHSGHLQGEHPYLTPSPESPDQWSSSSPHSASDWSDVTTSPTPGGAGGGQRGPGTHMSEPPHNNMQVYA

With `O=C(O)[C@@]1(Cc2ccccc2)N=C(c2ccc(OCCCO)cc2)O[C@H]1c1ccccc1`, the composite z-score in test [1] is 0.447; in test [2], -0.647; in test [3] it was -0.0819; in test [4] it was 0.0083; in [5], -0.738; in test [6] it was 1.91. The composite z-score in [7] was 0.923; in [9] it was 0.88; in test [10], -0.126; in test [11], 1.48; in [15], 2.42; in [17], -0.126. Also, the values for the composite z-score in test [18], in test [19] and in [20] were 0.454, 0.793 and -0.184, respectively. Besides, the z-score is -3.29 (inactive) in test [8]; 0.552 (inactive) in test [12]; -0.93 (inactive) in test [13]; 0.115 (inactive) in test [14]; 0.625 (inactive) in [16].

Consider `[N-]=[N+]=NCc1ccccc1C[C@]1(C(=O)O)N=C(c2ccc(OCCCO)cc2)O[C@H]1c1ccccc1`, for which the composite z-score in test [1] is 0.32; in [2], 0.474; in test [3], -0.0184; in test [4], 0.39; in test [5], 0.0892; in [6], 1.09. Besides, the composite z-score was 0.976 in test [7]; 0.219 in test [9]; -0.261 in test [10]; 1.01 in test [11]; 1.86 in test [15]; -0.0221 in [17]. For the same compound, the composite z-score is -0.985 in [18], 0.204 in [19] and -0.232 in [20]. The z-score is -2.33 (inactive) in [8]; -0.143 (inactive) in test [12]; -0.305 (inactive) in test [13]; -1.36 (inactive) in test [14]; 0.279 (inactive) in [16].

Turning to `COC(=O)[C@@]1(Cc2ccccc2)[C@H]2c3cc(C(=O)N4CCCC4)n(C)c3C[C@H]2CN1C(=O)c1ccccc1`, the composite z-score is 0.483 in [1]; -0.207 in test [2]; 0.107 in test [3]; -0.0646 in test [4]; 1.67 in test [5]; 1.51 in [6]. Besides, the composite z-score in test [7] turned out to be 1.25; in test [9] it was 0.882; in [10] it was 1.72; in test [11], 0.0683; in test [15] it was 3.35; in [17], 0.0165. For the same compound, the figures for the composite z-score in test [18], in test [19] and in [20] were 0.0182, 0.732 and 0.287, respectively. Besides, the z-score in test [8] was 0.121 (inactive); in test [12], 0.29 (inactive); in [13], 0.68 (inactive); in test [14], 0.0928 (inactive); in test [16], 0.391 (inactive).

Consider `CC(C)NC(=O)[C@@]1(Cc2ccccc2I)c2ccccc2C(=O)N(Cc2ccccc2)[C@H]1c1ccc(CO)cc1`, for which the composite z-score is 0.0478 in [1]; 0.613 in [2]; -0.017 in [3]; 0.554 in test [4]; 0.787 in test [5]; 1.38 in test [6]. The composite z-score in test [7] was 0.986; in [9], 0.612; in test [10], 0.0401; in test [11], 1.53; in [15] it was 2.91; in test [17], -0.0354. In addition, the composite z-score is 1.04 in test [18], 1.09 in test [19] and -0.0605 in test [20]. Moreover, the z-score was -2.91 (inactive) in [8]; -0.805 (inactive) in test [12]; -1.5 (inactive) in [13]; -0.291 (inactive) in test [14]; -0.408 (inactive) in test [16].

Consider `Cc1ccccc1C(O)C1C=CC2C(=O)N(C)C(=O)C2N1Nc1ccccc1` (stereo not given), for which the composite z-score in test [1] is 0.413; in test [2] it was 0.526; in test [3], -0.0035; in [4], 0.0865; in test [5], 1.22; in test [6] it was 2.05. In addition, the composite z-score in test [7] was 1.14; in test [9], 0.842; in test [10], -0.0994; in [11], 1.25; in test [15] it was 2.98; in test [17] it was 0.149. For the same compound, the values for the composite z-score in [18], in [19] and in test [20] were -0.657, 0.993 and -0.0634, respectively. Further, the z-score in test [8] is 0.772 (inactive); in test [12], -0.145 (inactive); in [13] it was -0.885 (inactive); in [14] it was -0.0194 (inactive); in test [16], -1.43 (inactive).

As for `CC(=O)NCCCC[C@@H]1NC(=O)[C@@H]2C[C@H](C(=O)NCCCCCCNC(=O)CS)[C@H](c3ccc(O)cc3)N2C1=O`, the composite z-score in [1] is 0.219; in [2], 0.463; in [3], -0.0985; in test [4], -0.1; in test [5], -0.498; in test [6], 1.49. Besides, the composite z-score in test [7] is 1.27; in test [9], -0.715; in test [10], -0.0645; in test [11] it was 1.5; in [15] it was 1.46; in [17], -0.103. Moreover, the composite z-score was 0.171 in [18], 0.0726 in [19] and -0.142 in test [20]. Moreover, the z-score was 1.5 (inactive) in test [8]; 0.372 (inactive) in test [12]; -0.804 (inactive) in test [13]; 0.778 (inactive) in [14]; -0.581 (inactive) in test [16].

In the case of `C=CCNC(=O)[C@H]1[C@@H]2C(=O)O[C@@H](c3ccccc3)[C@@H](c3ccccc3)N2[C@@H](c2ccc(O)cc2)[C@]12C(=O)N(C(=O)OCCOC)c1ccc(C#CCCO)cc12`, the composite z-score was 0.174 in [1]; 1.93 in [2]; -0.154 in test [3]; 0.932 in test [4]; 0.0576 in test [5]; 1.33 in test [6]. Moreover, the composite z-score is 1.32 in test [7]; -0.0024 in test [9]; -0.0618 in test [10]; 1.58 in [11]; 2.97 in test [15]; -0.0916 in test [17]. For the same compound, the composite z-score in test [18] was -0.176; in test [19], -0.15; in test [20], -0.0163. Also, the z-score is -4.26 (inactive) in test [8]; 1.16 (inactive) in test [12]; -0.47 (inactive) in test [13]; 0.804 (inactive) in [14]; 1.07 (inactive) in [16].

For `O=C1OCCC/C=C\[C@H]2OC34C=CCN(Cn5nnc6ccccc65)C(=O)[C@H]3N(CCCCCO)C(=O)[C@@H]4C12` (stereo not given in full), the composite z-score in [1] was 0.0227; in [2] it was -0.126; in test [3], -0.145; in [4] it was -0.821; in test [5] it was -0.919; in test [6] it was 0.865. Moreover, the composite z-score in [7] is 0.443; in test [9], -0.666; in test [10] it was -0.206; in test [11], -1.29; in [15], 1.04; in test [17], -0.114. Further, the results for the composite z-score in test [18], in test [19] and in [20] were -0.808, -0.0037 and -0.174, respectively. Also, the z-score in test [8] was 0.406 (inactive); in [12], -0.401 (inactive); in test [13] it was -0.745 (inactive); in test [14], -1.83 (inactive); in test [16], 0.498 (inactive).

With `N#Cc1ccc(NN2C(C(O)C3CCCCC3)C=CC3C(=O)N(c4ccccc4)C(=O)C32)cc1` (stereo not given), the composite z-score in [1] was 0.0086; in test [2] it was -0.433; in test [3], 0.0429; in test [4], 0.461; in [5], 1.58; in test [6], 1.31. In addition, the composite z-score in [7] was 1.33; in test [9], 1.38; in test [10], 0.754; in test [11] it was 1.45; in test [15] it was 3.26; in test [17], 0.217. Also, the composite z-score in [18] is -0.0519; in [19], 1.03; in [20], 0.0065. In addition, the z-score in test [8] was -0.585 (inactive); in [12] it was -0.21 (inactive); in test [13], 0.661 (inactive); in test [14], 2.46 (inactive); in test [16] it was -1.08 (inactive).
